# Screening results as filed in PubChem.
# ST2 IL33 inh: inhibitors of human ST2 (IL1RL1) binding to IL-33, primary screen, biochemical, AlphaLISA; Interleukin-1 receptor-like 1 (Homo sapiens), Q01638; AlphaLISA ST2-Fc/biotin-IL-33 interaction, 1 h; inhibition, % for hits at 17 µM; hit rate 2.3% among 78,000; in the data active = inhibition above about 30%
# Target sequence (Q01638 whole entry, looked up): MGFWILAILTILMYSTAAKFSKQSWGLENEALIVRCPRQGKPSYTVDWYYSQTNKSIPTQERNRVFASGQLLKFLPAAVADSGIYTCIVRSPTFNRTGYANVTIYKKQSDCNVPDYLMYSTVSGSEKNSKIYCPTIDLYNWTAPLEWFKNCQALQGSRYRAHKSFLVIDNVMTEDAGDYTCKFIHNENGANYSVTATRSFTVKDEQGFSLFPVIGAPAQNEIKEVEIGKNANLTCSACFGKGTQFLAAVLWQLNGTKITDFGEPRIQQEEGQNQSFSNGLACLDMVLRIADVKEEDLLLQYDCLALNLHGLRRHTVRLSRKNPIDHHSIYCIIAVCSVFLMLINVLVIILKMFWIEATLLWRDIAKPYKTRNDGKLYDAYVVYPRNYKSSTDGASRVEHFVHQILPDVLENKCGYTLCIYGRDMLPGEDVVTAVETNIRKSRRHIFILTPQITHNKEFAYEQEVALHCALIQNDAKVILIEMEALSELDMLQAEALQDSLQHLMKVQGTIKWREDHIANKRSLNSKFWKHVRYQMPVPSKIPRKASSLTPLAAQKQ
# * marks the source's active call; other numbers are inactive results; i = inactive. Many of the other results were omitted from the sample, so hits are more common in it than they were.
SMILES,ST2 IL33 inh
NC(=O)c1c(NC(=O)c2noc3c2CCCCC3)sc2c1CCCC2,i
CNCC1OCCc2ccccc21 (stereo not drawn),i
Cc1ccccc1NC(=O)CC(=O)NC1(c2ccccc2Cl)CC1,i
Cc1cccc(N=Cc2cc3c(cc2[N+](=O)[O-])OCO3)c1C,39%*
CCOC(=O)C1=C(C)Nc2[nH]c(=O)[nH]c(=O)c2C1c1ccccc1Cl (stereo not drawn),i
COc1ccc(/C=C(/C#N)c2nc(-c3cccs3)cs2)cc1OC,49%*
COc1ccc(CN2C(=Nc3ccccc3)S[C@H]3[C@@H]2[C@@H](O)[C@H](O)C[C@@H]3C(N)=O)cc1,i
CCN1CCCC1CNC(=O)c1ccc2c(Cl)c3c(nc2c1)CCCC3 (stereo not drawn),i
CC1(C)CC(=O)C2=C(C1)Nc1ccccc1NC2c1cccc(O)c1O (stereo not drawn),i
Cc1ccc([C@]2(O)NC([S-])=C(C#N)[C@H](c3ccc(F)cc3)[C@H]2[n+]2ccccc2)cc1,i
COc1cccc2sc(Nc3ccccc3)nc12,i
COc1cccc(OCCOc2ccc(/C=C3\C(=O)NN(c4ccccc4)C3=O)cc2)c1,i
CCC1=NN(C(=O)c2cccnc2)C(O)(c2ccc(Br)cc2)C1 (stereo not drawn),i
O=C(O)c1cccc(NS(=O)(=O)c2ccccc2)c1,i
O=C(CCc1ccncc1)N1CCOC(Cc2cccc(C(F)(F)F)c2)C1 (stereo not drawn),i
CCOc1ccc(N2COc3ccc(OCC)cc3C2)cc1,i
Cc1nnsc1C(=O)NCc1cnn2ccccc12,i
Cc1cc(C)n2nc(SC(C)C(=O)NCc3ccc4c(c3)OCO4)nc2n1 (stereo not drawn),i
COC(=O)c1c(NC(=O)COc2ccc(C(C)(C)C)cc2)sc2c1CCC2,i
Cc1nn(CCCC(=O)Nc2cc(Br)ccc2O)c(C)c1[N+](=O)[O-],i
Cn1c(=O)c(CN(Cc2ccsc2)Cc2ccco2)cc2ccccc21,i
CN(C)/C=C/C=C/C=C1\CCC/C(=C\C=C\N(C)C)C1=O,63%*
CN(C)CCN1C(=O)C(=O)C(=C(O)c2ccc(Cl)cc2)C1c1ccccc1 (stereo not drawn),i
COc1cc([N+](=O)[O-])cc(C=Nc2cccc(-c3nc4c(C)cccc4o3)c2)c1O,i
Cc1ccc(-c2nc3ncccc3o2)cc1NC(=O)COc1ccc(Br)cc1,i
SMILES,ST2 IL33 inh
CN(CCC1CCOCC1)C(=O)CC1C(=O)NCCN1Cc1cccc2ccccc12 (stereo not drawn),i
COc1cc(Br)c(Br)c(C=Nc2cc(C)ccc2O)c1O,i
O=C(O)CCC(=O)Nc1ccc(Oc2ccc(Cl)cc2Cl)cc1,i
O=C1CCC(C(=O)NCc2cccnc2N2CCOCC2)=NN1,i
NS(=O)(=O)c1ccc(NC(=O)Cn2cnc(S(=O)(=O)N3CCCCC3)c2)cc1,i
CCCCN(C)Cc1ccc([N+](=O)[O-])cc1,i
O=C(COc1ccc(Cl)cc1)N1CCN=C1SCc1cccnc1,i
COc1ccc(S(=O)(=O)N2CCN(c3nc(C)cc(Nc4ccccc4)n3)CC2)cc1C,34%*
Cc1ccccc1C(=O)N1CCC(C(=O)Nc2cc(C(F)(F)F)ccc2Cl)CC1,i
Cc1ccc(NS(=O)(=O)c2ccc([N+](=O)[O-])cc2)cc1,i
COc1ccc(C=Nc2ccc3oc(-c4ccncc4)nc3c2)cc1Cl,33%*
O=C1c2ccccc2C(=O)C1c1ccncc1,99%*
Cc1nc(N2CCCC(NC3CCCCC3)CC2)nc2ccc(F)cc12 (stereo not drawn),i
CN(CC(=O)Nc1ccc(F)cc1F)S(=O)(=O)c1ccc2c(c1)CCC(=O)N2,i
Cc1ccc2oc(-c3ccc(NC(=O)c4ccc5c(c4)OCCO5)cc3O)nc2c1,32%*
O=C(Nc1cccc2nsnc12)c1ccc(-c2ccc(Br)cc2)o1,31%*
CC(=NS(=O)(=O)c1ccc(C)cc1)N1CCCC1,i
COc1ccccc1N1CCN(Cc2cc(OC)c(O)c(OC)c2)CC1,i
CN1[C@@H](CCC(=O)N2CCN(c3ccccn3)CC2)CNC(=O)[C@@H]2[C@H]1CCN2C1CCCCC1,i
Cc1cc2ccccc2n1CCNS(C)(=O)=O,i
Cc1ccc(Oc2ccc3c(c2)C(=O)N(CC(=O)O)C3=O)cc1C,i
CCOc1ccc(N=C2S/C(=C\c3ccc(N(C)C)cc3)C(=O)N2CC)cc1,56%*
CSCC(=O)Nc1nc2c(s1)C[C@]1(C)CC[C@@H]3[C@H](OC(=O)[C@H]3C)[C@H]1[C@@H]2C,i
CC(C)(CN1CCOCC1)CN1CCC2(CCCN(Cc3ccc(F)cc3)C2)C1 (stereo not drawn),i
Cc1cccc2nc3c(nc12)C(=O)c1ccccc1C3=O,32%*
SMILES,ST2 IL33 inh
CN1C[C@@H](NC(=O)CCC(=O)O)C[C@H]1c1nc(-c2ccccc2)no1,i
CCOc1ccc(N2CN=c3s/c(=C/c4cccs4)c(=O)n3C2)cc1,i
NCCCCCC(=O)O,i
COc1ccc(C(=O)Nc2cccc(-c3nc4cc(C)ccc4o3)c2)cc1[N+](=O)[O-],i
CC1=CC(C)(C)N(C(=O)C(C)N2C(=O)c3ccccc3C2=O)c2cc(C)c(C)cc21 (stereo not drawn),i
CCSC1=C(C#N)C(c2cccc(Cl)c2)CC(=O)N1 (stereo not drawn),i
COc1ncc(-c2ccccc2Cl)c(OC)n1,i
O=S(=O)(c1ccccc1)c1nc(-c2ccc(Cl)cc2)oc1NCc1ccco1,i
CCn1c(C2CCN(Cc3cccc4nonc34)CC2)n[nH]c1=O,i
Cc1ccc(C2=CC(c3ccccc3)=N/C(=C(\C#N)C(N)=O)N2)cc1,i
O=C(c1ccc[nH]c1=O)N1CCCC(CCc2cccc(C(F)(F)F)c2)C1 (stereo not drawn),i
Cc1ccc(C2=N/C(=C\c3cccc([N+](=O)[O-])c3)C(=O)O2)cc1[N+](=O)[O-],i
CN1CCC2(CC1)CN(C(=O)c1cc(-c3ccc(O)cc3)n[nH]1)CCCN2C,i
Nc1ccc(-c2nnc(-c3ccc(N)cc3)o2)cc1,37%*
CC(C)c1noc(-c2ccc(N3CCCCC3CC(N)=O)nc2)n1 (stereo not drawn),i
COc1cc(/C=C2/C(=O)NN(c3ccc(C)c(Cl)c3)C2=O)ccc1OCc1ccccc1,48%*
COCc1nc(N(C)CCSc2ccccc2)c2cnn(C)c2n1,i
O=C(O)c1cccnc1SC1CC(=O)N(c2ccc(N3CCOCC3)cc2)C1=O (stereo not drawn),i
COCCN1CCC(C(=O)N2CCC3(CCc4ccccc43)CC2)C1 (stereo not drawn),i
COc1cc(NC(=O)/C=C/c2ccc(Cl)cc2)ccc1NC(=O)c1ccco1,i
COc1cccc(N(C(C)=O)C2=C(NC3CCCCC3)C(=O)c3ccccc3C2=O)c1,38%*
COc1ccc(C(=O)Nc2ccc(Nc3nc(C)cc(Nc4ccccc4)n3)cc2)cc1OC,i
COc1ccc(C(=O)c2oc3ccccc3c2NC(=O)c2ccco2)cc1,31%*
C=CCn1cc(-c2c(-c3ccccc3)ncn2[C@H](C(N)=O)C(C)C)c(C)n1,i
COc1ccc(/C=C(\C)c2nc(C)c(-c3ccccc3)c(=O)[nH]2)cc1,i
COc1ccccc1CNC(=O)CN[C@@H]1C[C@@H]2C[C@H]([C@H]1C)C2(C)C,i
